Experiment [1] deals with Peroxisome proliferator-activated receptor gamma (Homo sapiens) (UniProt P37231). As to the kind of experiment: qHTS assay for small molecule antagonists of peroxisome proliferator-activated receptor gamma signaling (AID 588537; active means well fitted inhibition curve with a large enough effect in the signal ratio, with a control signal flat, not every such curve was filed as active; the % refers to the signal ratio;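 further: reporter cells co-stimulated with 50 nM rosiglitazone agonist during compound treatment; % of control where 0% means no effect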). In short, it runs like this: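 Antagonist-mode β-lactamase reporter screen run as a titration series. HEK293 PPARγ-UAS-bla cells are stimulated with rosiglitazone (50 nM final) for 16 h, then CCF4 is read at 460/530 nm. Data are scaled between DMSO and rosiglitazone and fitted to the Hill equation.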
Sequence of Peroxisome proliferator-activated receptor gamma (Homo sapiens) (P37231 whole entry, looked up): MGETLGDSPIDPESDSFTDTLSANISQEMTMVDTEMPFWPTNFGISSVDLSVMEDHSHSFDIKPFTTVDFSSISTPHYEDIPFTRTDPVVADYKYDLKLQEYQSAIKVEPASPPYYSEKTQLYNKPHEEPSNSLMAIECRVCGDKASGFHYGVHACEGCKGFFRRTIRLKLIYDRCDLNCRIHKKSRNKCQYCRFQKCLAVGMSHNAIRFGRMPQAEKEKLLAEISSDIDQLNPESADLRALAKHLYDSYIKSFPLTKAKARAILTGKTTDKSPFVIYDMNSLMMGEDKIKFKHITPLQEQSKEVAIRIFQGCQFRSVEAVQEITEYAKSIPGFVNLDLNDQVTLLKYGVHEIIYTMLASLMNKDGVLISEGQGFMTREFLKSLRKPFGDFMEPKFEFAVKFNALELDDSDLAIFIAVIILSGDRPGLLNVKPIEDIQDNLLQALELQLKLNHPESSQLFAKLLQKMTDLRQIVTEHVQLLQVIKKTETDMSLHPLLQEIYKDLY
A general note: Quantitative high-throughput screening tests each substance at several concentrations.

Experiment [2] is described as follows: qHTS assay for small molecule agonists of retinoid X receptor alpha signaling (AID 588544). Further: potency means the concentration at half of the fitted maximal effect. The note with it: HEK293T RXRa-UAS-bla, beta-lactamase reporter, 18 h; 530 nm emission.
The target in experiment [3] is Retinoic acid receptor RXR-alpha (Homo sapiens) (UniProt P19793). The experiment is described as above.
Sequence of Retinoic acid receptor RXR-alpha (Homo sapiens) (P19793 whole entry, looked up): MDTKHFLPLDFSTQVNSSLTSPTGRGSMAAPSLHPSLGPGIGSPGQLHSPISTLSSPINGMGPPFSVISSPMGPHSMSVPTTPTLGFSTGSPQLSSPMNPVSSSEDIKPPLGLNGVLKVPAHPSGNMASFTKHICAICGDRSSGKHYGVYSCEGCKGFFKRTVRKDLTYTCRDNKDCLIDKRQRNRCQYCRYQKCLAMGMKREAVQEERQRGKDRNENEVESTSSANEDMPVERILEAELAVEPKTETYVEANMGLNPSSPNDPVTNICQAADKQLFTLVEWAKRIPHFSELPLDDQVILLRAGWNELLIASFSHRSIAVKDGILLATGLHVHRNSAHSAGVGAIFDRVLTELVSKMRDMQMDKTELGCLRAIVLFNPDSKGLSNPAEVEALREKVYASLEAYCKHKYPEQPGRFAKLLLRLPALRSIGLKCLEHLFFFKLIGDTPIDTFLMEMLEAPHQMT
The target in experiment [4] is Thyroid hormone receptor beta (Homo sapiens) (UniProt P10828). The experiment in a line: qHTS assay for small molecule agonists of thyroid hormone receptor beta signaling (AID 588545).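 Further: 0% = DMSO only and 100% = 10 nM T3.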 The method in brief: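 Stimulation of a TR-driven beta-lactamase reporter was quantified in GripTite HEK 293 cells. Compound series ran for 18 hrs; curves were normalized to T3 and DMSO controls and fitted to yield EC50.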
Sequence of Thyroid hormone receptor beta (Homo sapiens) (P10828 whole entry, looked up): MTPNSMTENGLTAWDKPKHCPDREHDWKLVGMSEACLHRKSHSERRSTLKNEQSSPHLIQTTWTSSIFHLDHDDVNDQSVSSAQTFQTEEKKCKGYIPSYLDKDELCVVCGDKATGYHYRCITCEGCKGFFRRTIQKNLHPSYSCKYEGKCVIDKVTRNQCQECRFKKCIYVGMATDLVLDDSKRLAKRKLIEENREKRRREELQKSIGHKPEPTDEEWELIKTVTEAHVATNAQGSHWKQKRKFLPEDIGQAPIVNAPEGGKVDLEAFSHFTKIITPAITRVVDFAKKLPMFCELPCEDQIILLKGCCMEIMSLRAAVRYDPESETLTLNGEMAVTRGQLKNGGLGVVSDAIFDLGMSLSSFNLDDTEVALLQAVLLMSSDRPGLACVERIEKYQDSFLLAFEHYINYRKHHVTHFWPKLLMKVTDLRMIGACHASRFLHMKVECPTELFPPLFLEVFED

Experiment [5] can be described thus: qHTS assay for small molecule antagonists of retinoid X receptor alpha signaling (AID 588546; active means well fitted inhibition curve with a large enough effect in the signal ratio, with a control signal flat, not every such curve was filed as active; the % refers to the signal ratio;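 further: cells stimulated with 9-cis-retinoic acid as agonist; on the % scale 0 is the no-effect control and ±100 the full control effect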). Conditions: HEK293T RXRa-UAS-bla, beta-lactamase ratio, antagonist mode; measured here: W530 green channel, cytotoxicity proxy. In short, it runs like this: (§1)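 Beta-lactamase reporter inhibition, read as CCF4 fluorescence ratio (ex 405, em 460/530 nm) after 2 h at RT. HEK293T UAS-bla cells, 2500/well, were stimulated with 9-cis-RA at 500 or 100 nM final alongside test compound for 18 h at 37 C.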

For experiment [6], the target named is Retinoic acid receptor RXR-alpha (Homo sapiens) (UniProt P19793). Described as above. The note with it: HEK293T RXRa-UAS-bla, beta-lactamase ratio, antagonist mode. In short, it runs like this:
as §1

Experiment [7] addresses Peroxisome proliferator-activated receptor gamma (Homo sapiens) (UniProt P37231). As to the kind of experiment: qHTS assay for small molecule agonists of peroxisome proliferator-activated receptor gamma signaling (AID 588536; active means well fitted curve in the direction sought with a large enough effect in the signal ratio, with a control signal flat, not every such curve was filed as active; the % refers to the signal ratio;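 further: 0% = DMSO basal wells and 100% = rosiglitazone at 2 µM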). The method in brief: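 Compound treatment: 16 h, 37 C, HEK293 GeneBLAzer cells. Detection: CCF4, 2 h RT. Values: Hill-fit EC50, efficacy as % of 2 uM rosiglitazone.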

Experiment [8] has as its target Thyroid hormone receptor beta (Homo sapiens) (UniProt P10828). As to the kind of experiment: qHTS assay for small molecule antagonists of thyroid hormone receptor beta signaling (AID 588547; active means well fitted inhibition curve with a large enough effect in the signal ratio, with a control signal flat, not every such curve was filed as active; the % refers to the signal ratio;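 further: cells stimulated with 0.4 nM T3 agonist during compound exposure; series mostly up to about 77 µM; on the % scale 0 is the no-effect control and ±100 the full control effect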). Conditions: TR-UAS-bla HEK293, beta-lactamase ratio, antagonist mode, 18 h. In short, it runs like this: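 Inhibition of T3-driven (0.4nM final) beta-lactamase reporter activity was measured over 0.59 nM to 92 uM compound after 18 h at 37 C. The cells were GripTite HEK293 TR-UAS-bla in charcoal/dextran-stripped serum, with CCF4 ratio read-out and IC50 from Hill fits.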

The target of experiment [9] is Vitamin D3 receptor (Homo sapiens) (UniProt P11473). As to the kind of experiment: qHTS assay for small molecule antagonists of vitamin D receptor signaling (AID 588541). Further: potency means the concentration at half of the fitted maximal effect. The method in brief: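 Antagonist-mode beta-lactamase reporter assay: HEK293T VDR-UAS-bla cells were exposed to titrated compound alongside 1-alpha,25-dihydroxyvitamin D3 at 3 nM final for 16 h. Values were normalized to the 50 nM agonist control and DMSO basal, with IC50 and efficacy from Hill equation fits.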
Sequence of Vitamin D3 receptor (Homo sapiens) (P11473 whole entry, looked up): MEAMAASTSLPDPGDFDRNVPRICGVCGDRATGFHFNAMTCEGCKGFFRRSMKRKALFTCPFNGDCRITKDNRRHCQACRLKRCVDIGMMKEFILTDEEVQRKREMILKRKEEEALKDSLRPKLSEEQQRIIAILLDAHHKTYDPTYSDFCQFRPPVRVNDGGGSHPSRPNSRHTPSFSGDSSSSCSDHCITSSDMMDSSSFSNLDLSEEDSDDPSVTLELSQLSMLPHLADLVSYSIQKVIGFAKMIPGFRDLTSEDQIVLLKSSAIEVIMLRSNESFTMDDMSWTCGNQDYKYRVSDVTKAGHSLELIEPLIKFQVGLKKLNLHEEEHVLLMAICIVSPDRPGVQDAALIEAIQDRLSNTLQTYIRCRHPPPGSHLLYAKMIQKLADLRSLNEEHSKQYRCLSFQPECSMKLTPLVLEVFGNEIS

The target of experiment [10] is Peroxisome proliferator-activated receptor delta (Homo sapiens) (UniProt Q03181). As to the kind of experiment: qHTS assay for small molecule antagonists of peroxisome proliferator-activated receptor delta signaling (AID 588535; active means well fitted inhibition curve with a large enough effect in the signal ratio, with a control signal flat, not every such curve was filed as active; the % refers to the signal ratio). The method in brief:
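Titrations were run on PPAR-delta-UAS-bla HEK293T cells in charcoal/dextran-stripped serum, incubated 18 h at 37 C. CCF4 fluorescence (460/530 nm) after 2 h RT; Hill equation yields IC50 and maximal response.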

Molecules are shown by their SMILES. Where “and” joins values, the source holds several entries; their conditions need not be identical. Equal values may be shown once. Records with an inconclusive call do not appear. Calls of active or inactive are those of the source. Unless noted, the call rests on the fitted dose curve.

Sequence of Peroxisome proliferator-activated receptor delta (Homo sapiens) (Q03181 whole entry, looked up): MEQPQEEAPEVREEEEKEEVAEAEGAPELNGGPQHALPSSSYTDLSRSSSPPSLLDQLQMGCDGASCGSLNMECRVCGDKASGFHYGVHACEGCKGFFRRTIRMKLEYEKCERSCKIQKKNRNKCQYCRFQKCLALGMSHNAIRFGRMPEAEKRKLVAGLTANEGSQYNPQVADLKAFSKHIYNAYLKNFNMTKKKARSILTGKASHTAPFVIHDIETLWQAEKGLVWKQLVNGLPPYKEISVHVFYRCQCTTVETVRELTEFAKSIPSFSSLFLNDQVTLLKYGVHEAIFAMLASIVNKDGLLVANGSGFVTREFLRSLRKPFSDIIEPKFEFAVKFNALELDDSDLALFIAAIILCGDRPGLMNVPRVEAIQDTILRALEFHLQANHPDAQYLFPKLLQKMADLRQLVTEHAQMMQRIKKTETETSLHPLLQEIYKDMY

On to `CC1(C)C(C=C(Cl)Cl)C1C(=O)OC(C#N)c1cccc(Oc2ccccc2)c1` (stereo unspecified), for which the result in [1] and in experiment [4] was inactive. Also, the max response in experiment [2] is 0.437%; in [5], -14.1%; in [6] it was -18% (inactive). The Potency entry in experiment [3] was “inactive”.

Turning to `COP(=S)(OC)SCN1C(=O)c2ccccc2C1=O`, the call in experiment [7] and in experiment [4] was inactive. Also, in experiment [8], the activity change % (negative = inhibition) was -12.6% (inactive).

Regarding `COC(=O)C(c1ccccc1)C1CCCCN1` (stereo unspecified), the result in experiment [7], in [1] and in [4] was inactive. Besides, the Potency entry in experiment [9] was “inactive”. In addition, the results for the max response in experiment [5] and in experiment [6] were -4.37% and -5.94% (inactive), respectively. Besides, the activity change % (negative = inhibition) in experiment [8] was 13% (inactive).

Take `Nc1ccc([As](=O)(O)O)cc1`: the call in experiment [10], in experiment [7], in [1] and in experiment [4] was inactive. Moreover, the Potency result in experiment [9] and in experiment [3] was “inactive” each time. The max response was -10% in [2], -13.3% in experiment [5] and -8.6% (inactive) in [6]. For the same molecule, the activity change % (negative = inhibition) in [8] is 0.893% (inactive).

On to `Oc1ccc(Cl)cc1`, for which the result in experiment [10], in [7], in [1] and in [4] was inactive. In addition, the Potency entry in experiment [9] and in experiment [3] was “inactive” each time. Moreover, the max response in experiment [2] was -11.6%; in [5] it was -7.58%; in experiment [6], -3.06% (inactive). The activity change % (negative = inhibition) in [8] was -0.268% (inactive).

Take `CN1C[C@H](C(=O)N[C@]2(C)O[C@@]3(O)[C@@H]4CCCN4C(=O)[C@H](Cc4ccccc4)N3C2=O)C=C2c3cccc4[nH]cc(c34)C[C@H]21`: in experiment [4], the outcome was inactive.

For `O=C1c2ccccc2C(=O)c2ccccc21`, the call in experiment [10], in [7], in experiment [1] and in experiment [4] was inactive. Further, the Potency entry in [9] was “inactive”. For the same molecule, the results for the max response in experiment [2], in experiment [5] and in [6] were -19.1%, -16.5% and -15.9% (inactive), respectively. Further, the Potency in experiment [3] was 35.5 µM (active). Moreover, in experiment [8], the activity change % (negative = inhibition) is -1.19% (inactive).

In the case of `O=C(Oc1ccccc1)c1ccccc1O`, the max response in [2] turned out to be 23.5%. For the same molecule, in experiment [3], the Potency result was “inactive”.

As for `Nc1ccccc1C(=O)O`, the molecule was called inactive in experiment [7], in [1] and in experiment [4]. Further, the Potency result in experiment [9] and in experiment [3] was “inactive” each time. For the same molecule, the max response was -3.98% in experiment [2], -6.42% in experiment [5] and 6.99% (inactive) in experiment [6]. The activity change % (negative = inhibition) in experiment [8] was 18% (inactive).

Consider `CC(C)c1cccc(C(C)C)c1O`, for which the molecule was called inactive in experiment [10], in experiment [7] and in experiment [4]. In addition, the Potency result in [9] and in [3] was “inactive” each time. In addition, the values for the max response in [2], in experiment [5] and in experiment [6] were -14.1%, 2.4% and 16.4% (inactive), respectively. The activity change % (negative = inhibition) in [8] was -3.45% (inactive).

Turning to `CC(=O)N1CCN(c2ccc(OC[C@H]3CO[C@](Cn4ccnc4)(c4ccc(Cl)cc4Cl)O3)cc2)CC1`, the Potency in [9] is 44.7 µM (active).

For the molecule `Clc1ccc(C(c2ccc(Cl)cc2)C(Cl)(Cl)Cl)cc1`, the molecule was called inactive in experiment [10], in [1] and in experiment [4]. Besides, in [9], the Potency entry was “inactive”. In experiment [8], the activity change % (negative = inhibition) is -20.1% (inactive) and -18.4% (inactive).

In the case of `C[C@]12CCC(=O)C=C1CC[C@@H]1[C@@H]2CC[C@]2(C)C(=O)CC[C@@H]12`, the result in [7] and in [4] was inactive. The results for the max response in [5] and in [6] were 24.5% and 1.25% (inactive), respectively. Further, in experiment [8], the activity change % (negative = inhibition) is 12.5% (inactive).

`Nc1ccccc1`: the molecule was classed as inactive in experiment [10], in experiment [7], in experiment [1] and in [4]. Also, the results for the max response in [2], in experiment [5] and in [6] were 9.36%, -11.1% and 4.87% (inactive), respectively. Further, in [3], the Potency result is “inactive”. Also, the activity change % (negative = inhibition) in experiment [8] is -1.42% (inactive).

For the molecule `CCOP(=S)(OCC)Oc1ccc2c(C)c(Cl)c(=O)oc2c1`, the outcome in [7], in experiment [1] and in [4] was inactive.

With `CC(C)NC(C)C`, the molecule was called inactive in experiment [7] and in [4]. Moreover, the Potency entry in [9] and in [3] was “inactive” in each case. The max response was -5.82% in experiment [2], -16.3% in experiment [5] and 9.42% (inactive) in experiment [6].

As to `CCOC(=O)CC(SP(=S)(OC)OC)C(=O)OCC` (stereo unspecified), the molecule was called inactive in experiment [10], in [7] and in experiment [4]. Besides, the Potency result in [9] and in [3] was “inactive” each time. Moreover, the max response in experiment [2] was 5.59%; in experiment [5] it was 12.5% and 3.13% and -23.2%; in experiment [6], -24.3% (inactive) and -13.6% (inactive) and -13.7% (inactive). Further, in experiment [8], the activity change % (negative = inhibition) is -33.5% (inactive).

Values taken from PubChem BioAssay (NCATS).
